Screening results deposited in PubChem by Broad Institute.
A selection: hits, their analogues and other compounds. The true share with any hit is near 6.8%.
T cruzi growth – T. cruzi proliferation inhibition; inhibition, % at 8.34 µM; actives 5.9% (n = 77,000); T. cruzi beta-gal in NIH3T3, GalScreen luminescence, 90 h;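 active = mean inhibition above about 93%, with at least 55% of replicates each passing it, limit read from the data, passing the limit was not always enough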
C diff growth – C. difficile growth inhibition | Clostridium difficile clinical isolate growth, OD600, 24 h; stronger effect = lower value | growth activity, negative = inhibition, % at 16 µg/mL (by protocol) | actives 0.25% (n = 86,000) | AID 1259249;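 active = mean growth activity at or below -80% and every replicate also at or below -80%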;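 also: 0% = DMSO wells and -100% = levofloxacin 16 µg/mL wells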
Pf Dd2 growth – P. falciparum Dd2 growth inhibition | SYBR Green, 72 h; stronger effect = lower value | activity change, % at 10 µM | actives 2.3% (n = 94,000); in the data active = activity change below about -80%
* = called active by the depositor; · = not tested or not shown; ! = a repeat was not active.

SMILES	T cruzi growth	C diff growth	Pf Dd2 growth
CCC(=O)N1[C@H](CO)[C@H](c2ccccc2)C12CN(C(=O)NC1CCCC1)C2	·	-2	-5
O=C(Nc1ccc(F)cc1)N1CCCCN2[C@@H](CO)[C@H](c3ccc(-c4ccncc4)cc3)[C@@H]2C1	81	4	-7
Cc1ccc(S(=O)(=O)N(C)C[C@@H]2OCc3ccccc3-c3c(n(C)c4ccccc34)C(=O)N([C@@H](C)CO)C[C@H]2C)cc1	75	·	-81*
COc1ccc(C#Cc2ccc([C@@H]3[C@H](CO)N4CCCCN(S(=O)(=O)c5cn(C)cn5)C[C@@H]34)cc2)cc1	32	-5	5
C/C=C/c1ccc([C@H]2[C@@H](CNC(=O)CC3CC3)N(C(C)=O)[C@H]2CO)cc1	-8	-4	4
C[C@@H]1CCCCO[C@H](CN(C)C(=O)c2ccccc2)[C@H](C)CN([C@H](C)CO)C(=O)c2cc(NS(=O)(=O)c3cn(C)cn3)ccc2O1	43	·	26
COc1ccc(C#Cc2ccc([C@@H]3[C@@H](CO)N4CCCCN(Cc5ccccc5F)C[C@H]34)cc2)cc1	-29	-97*	-80
C[C@H](CO)N1C[C@H](C)[C@@H](CN(C)Cc2ccc(Cl)c(Cl)c2)Oc2c(NC(=O)c3ccncc3)cccc2C1=O	89	15	-8
CCCN(C)C[C@H]1Oc2cc(C#Cc3ccc(F)cc3)ccc2S(=O)(=O)N([C@@H](C)CO)C[C@H]1C	17	7	-46
COc1ccc2c3c([nH]c2c1)[C@@H](CO)N(S(=O)(=O)c1ccccc1)CC31CCN(C)CC1	·	4	-17
O=C(Nc1cc(F)ccc1F)N1CCCCN2[C@@H](CO)[C@@H](c3ccc(C4=CCCCC4)cc3)[C@@H]2C1	-27	-95*	-70
C[C@H]1CN([C@@H](C)CO)C(=O)c2cc(/C=C/c3ccccc3)cnc2O[C@H]1CN(C)C(=O)c1cccc(F)c1	107	-3	-62
CCCc1cn([C@H]2C[C@@H]3O[C@H](CO)CC[C@@H]3O[C@@H]2CCc2ccc(C#CCc3ccccc3)cc2)nn1	·	9	-68
C[C@H]1CCCCO[C@@H](CN(C)Cc2ccccc2)[C@@H](C)CN([C@@H](C)CO)C(=O)c2cc(NC(=O)NC3CCCCC3)ccc2O1	-116	0	-55
C[C@@H]1CN([C@H](C)CO)C(=O)c2cccc(NC(=O)C3CCOCC3)c2O[C@H]1CN(C)Cc1ccc(-c2ccccc2)cc1	71	0	-84*
C[C@H](CO)N1C[C@H](C)[C@H](CN(C)C(=O)Nc2cccc3ccccc23)Oc2ccc(NC(=O)Cc3cn(C)c4ccccc34)cc2CC1=O	43	-4	-85*
COc1ccc2c3c(n(C)c2c1)[C@@H](CO)N(Cc1ccc(Cl)cc1)CC31CCN(CC2CC2)CC1	·	11	-91*
CCN1[C@H](C(=O)N(C)C)[C@@H](CO)[C@@H]2Cn3c(ccc(/C=C/c4ccccc4)c3=O)[C@@H]21	14	13	-8
C[C@@H]1CCCCO[C@H](CN(C)Cc2ccc3c(c2)OCO3)[C@H](C)CN([C@@H](C)CO)C(=O)c2cc(NS(=O)(=O)c3ccc(F)cc3)ccc2O1	85	·	-65
CCCc1cn(CC[C@@H]2CC[C@H](NS(=O)(=O)c3ccc(-c4ccccc4)cc3)[C@H](CO)O2)nn1	52	-5	-92*
CO[C@@H]1CN(C)C(=O)c2cc(NC(=O)Nc3ccccc3F)ccc2OC[C@H](C)N(C)C[C@H]1C	-77	·	19
CC(C)NC(=O)N1CC2(C1)[C@H](c1ccccc1)[C@@H](CO)N2C(=O)c1ccccn1	·	-2	22
N#Cc1ccc(-c2ccc(C3[C@@H]4CN(Cc5ccccc5F)C[C@H]3N4)cc2)cc1 (stereo partly drawn)	·	44	-89*!
N#Cc1ccc(-c2ccc3c(c2)[C@H]2[C@H](CCN2C(=O)C2CCCC2)[C@H](CO)N3)cc1	·	-6	-86*
C[C@@H]1CCCCO[C@@H](CN(C)C)[C@H](C)CN([C@H](C)CO)C(=O)c2cc(NC(=O)C3CCCCC3)ccc2O1	-55	-4	-12
COc1ccc2c3c(n(C)c2c1)[C@H](CO)N(C(=O)C1CCCC1)CC31CCN(C(=O)Nc2cccc(F)c2)CC1	·	5	-56
C[C@@H]1CCCCO[C@@H](CN(C)C(=O)Nc2cccc3ccccc23)[C@@H](C)CN([C@@H](C)CO)C(=O)c2cc(NC(=O)Cc3ccccc3)ccc2O1	·	-3	-92*
N#Cc1ccc(-c2ccc([C@H]3[C@H](CO)N4CCCCN(C(=O)Nc5ccc(F)cc5)C[C@@H]34)cc2)cc1	51	34	-15
O=C(c1ccccc1F)N1CC(=O)N2[C@H](C1)[C@@H](c1ccc(-c3cccnc3)cc1)[C@@H]2CO	·	-3	-87*
CCC(=O)N1C[C@@H](C)[C@H](OC)CN(C)C(=O)c2cc(NC(=O)c3ccccc3)ccc2OC[C@H]1C	-29	·	15
